# Measured values published in article PMC6212790, “How bacterial xenogeneic silencer rok distinguishes foreign from self DNA in its resident genome”.
# Whole data set: some 33,000 sequences, median “e-score” near -0.038, cut for the highest 2% near 0.33. The full list was thinned out, with the highest values kept by preference.
# Target: T1, GST-Rok-C97-191 (Bacillus subtilis subsp. subtilis str. …, UniProt O34857 97-191)
# T1 sequence: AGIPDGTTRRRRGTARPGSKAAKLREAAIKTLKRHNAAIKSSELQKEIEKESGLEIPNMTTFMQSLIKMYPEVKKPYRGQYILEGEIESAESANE
# Test: protein binding microarray; Rok is a gene silencer of Bacillus subtilis; high values mean tight binding
# Conditions: protein: recombinant; tags: GST (pTH5325, pDEST15-Magic modified); dsDNA, one strand shown
# Summary of the method: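 Every oligonucleotide joins a 25-mer constant primer to a 35-mer variable part drawn from a de Bruijn sequence of order 10, so each non-palindromic 8-mer appears at least 32 times and each palindromic 8-mer 16 times. The preference for every 8-mer is reported as a unitless, rank-based enrichment score (E-score). This score spans 0.5 for the most favored 8-mer to −0.5 for the most disfavored.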
row,Sequence,binding signal [E-score]
1,GAAGTATA,0.164
2,GCTCGTCA,-0.151
3,GAACGTCA,-0.14
4,CATTGTGA,-0.101
5,ATTTCTGG,0.0299
6,CTGAAGCA,-0.0795
7,GGACTTTA,-0.19
8,GCTAGTAA,0.286
9,CCACTTAG,-0.0775
10,CTAAGTCA,-0.0334
11,AAAATCTC,0.242
12,GAAAACTA,0.336
13,GTAATGAA,-0.0192
14,AGTTACAA,0.163
15,GTACCTAC,0.349
16,TATAGACA,0.00807
17,ATAATTTG,0.344
18,AACTACCG,0.41
19,AAGTATTA,0.349
20,TACTAAAA,0.421
21,GATAAGAA,0.0314
22,ATAAAATA,0.396

row,Sequence,binding signal [E-score]
1,CAATACTA,0.217
2,AGTAACTA,0.436
3,ACTCGTTA,0.225
4,TACACATA,0.203
5,AATCTATG,0.135
6,ATCTTCAT,0.204
7,AGTTAAAC,0.0755
8,CTGTCCCA,-0.0317
9,GGTATACA,0.15
10,AACATATA,0.208
11,CAAGCTAG,0.137
12,AGAAAATG,0.187
13,GCTAACCA,-0.102
14,AAATCTAA,0.202
15,TTGCCAAA,0.142
16,CTAGATTC,0.166
17,TATGTACA,0.345
18,GAAAGACA,-0.0886
19,AGCCAACC,-0.074
20,CGCAAAGA,-0.193
21,ATTAACTC,0.124
22,CAGTAGAA,0.426

row,Sequence,binding signal [E-score]
1,GCTATCGA,0.102
2,AGCAATGA,-0.189
3,AATGTAGC,0.144
4,AATGTCGT,-0.087
5,GTGCGAAC,-0.184
6,CTAGTTAA,0.327
7,CTTTTTGC,-0.0956
8,AGAAACTC,0.0994
9,AGTTTCTA,0.389
10,GGGAGCAC,-0.183
11,GACTAGTA,0.368
12,ACCCGCTA,0.0179
13,CTATAGTA,0.371
14,TTCCTCAA,0.041
15,ATATACAC,0.289
16,ATGGTAAA,0.23
17,ACGCGCAT,-0.158
18,ACTCATCT,-0.0629
19,CTATTGGC,-0.0724
20,CCTAGTTA,0.168
21,CTATCTAC,0.433
22,ATAATGTA,0.405

row,Sequence,binding signal [E-score]
1,CAAGGTAA,0.166
2,CATATACA,0.22
3,ATTTTCTG,-0.0553
4,ATTCTACC,0.467
5,CACGGGCA,-0.13
6,GATATGGA,0.0314
7,ACAAGTCT,-0.182
8,AAAGTAGT,0.328
9,TATATCGA,0.314
10,CGACCAGC,-0.129
11,AGAGACTG,0.0621
12,TAAAACGA,0.027
13,AATAGATA,0.32
14,AACCTAAA,0.0757
15,CCAACCTA,-0.0204
16,CCCGGTAG,-0.134
17,GATATCAA,0.158
18,ATTGCGCC,-0.134
19,GCGCTCTA,0.0916
20,ATTAGATC,0.0978
